Data published in PubChem BioAssay.

System: glycogen synthase kinase-3 (GSK3A per assay name; protocol says GSK3B)
Assay: GSK3 binders on small-molecule microarrays, primary screen, biochemical, small-molecule microarray, 635 nm fluorescence, GSK3A (AID 1103); further: the record names both GSK3A and GSK3B
Details: small-molecule microarray binding, fluorescence 635 nm; higher = more signal

| Structure (SMILES) | composite z-score |
| --- | --- |
| COc1ccc([Si](C)(C)[C@@H]2[C@@H](CC(=O)N3Cc4ccccc4C[C@H]3CO)O[C@]3(C(=O)N(C)c4ccccc43)[C@H]2C)cc1 | 1.3 |
| O=C(N1CCCCC1)[C@@]1(CCS(=O)(=O)c2ccccc2)COC(c2ccc(OCCCO)cc2)=N1 | 1.02 |
| O=C1NC(=O)C2C1C=CC(C(O)CCc1ccccc1)N2Nc1ccc(Cl)cc1Cl (stereo not given) | 0.107 |
| C=CCC(OC(C)=O)[C@@H]1[C@@H](N(Cc2cc3ccccc3o2)C(=O)c2ccc(-c3ccccc3)cc2)c2cc(OCCCO)ccc2N1C(=O)c1ccc2ccccc2c1 (stereo not given in full) | 0.289 |
| CCOC(=O)C[C@H]1[C@H](OC(=O)Cc2ccc3c(c2)OCO3)[C@@H](NC(=O)Cc2ccc(OC)cc2)c2cc(OCCCO)ccc2N1C(=O)c1ccc2ccccc2n1 | 0.415 |
| COC(=O)c1c2oc(c1C(=O)OC)C(=O)N(Cc1ccccc1)Cc1cn(nn1)C[C@H](Cc1ccccc1)NC(=O)N[C@H](CO)CC2 | 0.278 |
| NC(N)=NCCCn1cc(CNC(=O)[C@@H](N)Cc2ccccc2)nn1 | 0.0853 |
| NC(=O)N1C(=O)C2C(C1=O)C1C=C(CCCO)C2C(c2cccs2)N1Cc1cccc(OC(F)(F)F)c1 (stereo not given) | 0.177 |
| CCOC(=O)C[C@H]1[C@H](OC(=O)c2cc3ccccc3oc2=O)[C@@H](NC(=O)Cc2ccc(OC)cc2)c2cc(OCCCO)ccc2N1C(=O)c1ccc2ccccc2n1 | 0.372 |
| COCCOC(=O)N1C(=O)[C@@]2(c3cc(C#CC4=CCCCC4)ccc31)[C@H](c1ccc(OCCO)cc1)N1[C@H](c3ccccc3)[C@H](c3ccccc3)OC(=O)[C@H]1[C@@H]2C(=O)NC[C@H](O)c1ccccc1 | 1.31 |
| COC(=O)c1nc2oc1CC[C@@H](CO)NC(=O)N(C)Cc1cnnn1C[C@H](Cc1ccccc1)NC2=O | -1.05 |
| CN1C(=O)C2C=CC(C(O)COCc3ccccc3)N(N(c3ccccc3)c3ccccc3)C2C1=O (stereo not given) | -0.588 |
| COc1cc2c(cc1O)C(C)N(Cc1ccc([N+](=O)[O-])o1)CC2 (stereo not given) | 0.899 |
| C=CCOC(=O)[C@H]1[C@@H]2C(=O)O[C@@H](c3ccccc3)[C@@H](c3ccccc3)N2[C@@H](c2ccc(OCCOC(=O)[C@@H]3C[C@@H]4C(=O)N[C@@H](CCCCN(C)C)C(=O)N4[C@@H]3c3ccc(O)cc3)cc2)[C@]12C(=O)Nc1ccccc12 | 1.32 |
| CCOC(=O)C1=C[C@@H](c2ccccc2)N(S(=O)(=O)c2ccc(C)cc2)[C@H]1c1ccccc1Cl | 1.29 |
| C[N+](C)(C)CCCCCCNC(=O)[C@H]1C[C@H]2C(=O)NCC(=O)N2[C@H]1c1ccc(O)cc1 | 0.846 |
| COc1cc(CO)cc(I)c1O[C@H]1C=C(C(=O)NCCO)C[C@@H](NCc2ccc(F)cc2)[C@@H]1O | 0.191 |
| COC1OC[C@]2(C)[C@H]3C4=C(CN2C(=O)OC(C)(C)C)[C@H](C)C(CO)C(CO)C4CC[C@@H]13 (stereo not given in full) | 1.18 |

| Structure (SMILES) | composite z-score |
| --- | --- |
| O=C1O[C@H](c2ccccc2)[C@H](c2ccccc2)N2[C@H]1[C@@H](C(=O)Nc1nc3ccccc3s1)[C@]1(C(=O)Nc3ccc(C#CCCO)cc31)[C@H]2c1ccc(O)cc1 | 0.88 |
| C=CCC(OC(C)=O)[C@@H]1[C@@H](N(Cc2cc3ccccc3o2)C(=O)Cc2ccc(F)cc2)c2cc(OCCCO)ccc2N1C(=O)c1ccc2ccccc2c1 (stereo not given in full) | -0.711 |
| OCCCC1=CC(c2ccc(CN3CCCC3)cc2)N(Cc2sc3ccccc3c2Cl)CC1 (stereo not given) | 1.3 |
| O=C1O[C@H](c2ccccc2)[C@H](c2ccccc2)N2[C@H]1[C@@H](C(=O)N1CCN(c3ncccn3)CC1)[C@]1(C(=O)Nc3ccc(C#CC4(O)CCCCCC4)cc31)[C@H]2c1ccc(OCCO)cc1 | 1.33 |
| O=C1C2C=CC(C(O)c3ccc(Br)cc3)N(Nc3ccccc3F)C2C(=O)N1c1ccccc1 (stereo not given) | 0.235 |
| COCCOC(=O)N1C(=O)[C@@]2(c3cc(C#CCC(C(=O)OC)C(=O)OC)ccc31)[C@H](C(=O)N1CCc3cc(OC)c(OC)cc3C1)[C@H]1C(=O)O[C@H](c3ccccc3)[C@H](c3ccccc3)N1[C@@H]2c1ccc(OCCO)cc1 | 1.31 |
| CC(CO)N1C(=O)[C@@H]2[C@H]3C(=O)OCC=C[C@H]3OC23C=CCN(CCN2CCOCC2)C(=O)[C@@H]13 (stereo not given in full) | 0.248 |
| C=C(COC)C(=O)CC[C@@H](OC(=O)c1cccnc1)c1ccc(OCCO)cc1 | 0.328 |
| COC(=O)[C@@]1(Cc2ccc(OC)cc2)[C@H]2c3cc(C(=O)N4CCCC4)n(Cc4cccc5ccccc45)c3C[C@H]2CN1C(=O)c1ccccc1 | 0.407 |
| CC(C)(C)OC(=O)CC[C@@]1(C(=O)NCc2ccccc2)N=C(c2ccc(OCCCO)cc2)O[C@@H]1c1ccccc1N=[N+]=[N-] | 1.18 |
| C=CC[C@@]1(C(=O)N2CCOCC2)N=C(c2ccc(OCCCO)cc2)O[C@@H]1c1ccccc1CN=[N+]=[N-] | 1.32 |
| COC(=O)[C@@]1(Cc2ccc(F)cc2)[C@H]2c3cc(C(=O)N4CCCC4)n(CCc4ccc(O)c(O)c4)c3C[C@H]2CN1C(=O)c1ccccc1 | -1.73 |
| CCOC(=O)C[C@H]1[C@H](OC(=O)c2cc3ccccc3oc2=O)[C@@H](NC(=O)c2ccc(-c3ccccc3)cc2)c2cc(OCCCO)ccc2N1C(=O)c1ccc2ccccc2n1 | 1.01 |
| COc1ccc([Si](C)(C)[C@H]2[C@H](CCn3cc([C@H](O)c4ccccc4)nn3)O[C@@]3(C(=O)N(Cc4ccc(N5C(=O)c6cccc7cccc5c67)cc4)c4ccccc43)[C@@H]2C)cc1 | -0.509 |
| C[C@@H]1NC(=O)[C@@]23C(=O)N[C@@H](Cc4ccccc4)C2[C@H](C)[C@@]2(C)O[C@H]2C3/C=C/C/C=C\CNC(=O)[C@@H]2CCCN2C1=O (stereo not given in full) | -0.438 |
| COC(=O)[C@@]1(Cc2ccccc2)[C@H]2c3cc(C(=O)N(C)C)n(Cc4c(CO)[nH]cc(C)c4=O)c3C[C@H]2CN1C(=O)c1ccccc1 | -0.0088 |
| COC(=O)CCCCCCC(=O)Nc1ccc(NC(=O)CCCC[P+](c2ccccc2)(c2ccccc2)c2ccccc2)cc1 | 0.686 |
